In all, about 310,000 compounds went through this assay and about 14,000 (4.5%) showed an effect of 50% or more. The effect is printed as a negative number. The sample as a whole holds a higher share of strong results than the screen did.
Each molecule was assayed against human ether-à-go-go-related gene (hERG) potassium channel (human, UniProt Q12809) (assay: primary screen, population patch clamp on CHO cells stably expressing hERG; higher = less effect of the substance).
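Further: peak tail current of the secondary pulse compared with the same well before compound.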

human ether-à-go-go-related gene (hERG) potassium channel, sequence (Q12809 whole entry, looked up): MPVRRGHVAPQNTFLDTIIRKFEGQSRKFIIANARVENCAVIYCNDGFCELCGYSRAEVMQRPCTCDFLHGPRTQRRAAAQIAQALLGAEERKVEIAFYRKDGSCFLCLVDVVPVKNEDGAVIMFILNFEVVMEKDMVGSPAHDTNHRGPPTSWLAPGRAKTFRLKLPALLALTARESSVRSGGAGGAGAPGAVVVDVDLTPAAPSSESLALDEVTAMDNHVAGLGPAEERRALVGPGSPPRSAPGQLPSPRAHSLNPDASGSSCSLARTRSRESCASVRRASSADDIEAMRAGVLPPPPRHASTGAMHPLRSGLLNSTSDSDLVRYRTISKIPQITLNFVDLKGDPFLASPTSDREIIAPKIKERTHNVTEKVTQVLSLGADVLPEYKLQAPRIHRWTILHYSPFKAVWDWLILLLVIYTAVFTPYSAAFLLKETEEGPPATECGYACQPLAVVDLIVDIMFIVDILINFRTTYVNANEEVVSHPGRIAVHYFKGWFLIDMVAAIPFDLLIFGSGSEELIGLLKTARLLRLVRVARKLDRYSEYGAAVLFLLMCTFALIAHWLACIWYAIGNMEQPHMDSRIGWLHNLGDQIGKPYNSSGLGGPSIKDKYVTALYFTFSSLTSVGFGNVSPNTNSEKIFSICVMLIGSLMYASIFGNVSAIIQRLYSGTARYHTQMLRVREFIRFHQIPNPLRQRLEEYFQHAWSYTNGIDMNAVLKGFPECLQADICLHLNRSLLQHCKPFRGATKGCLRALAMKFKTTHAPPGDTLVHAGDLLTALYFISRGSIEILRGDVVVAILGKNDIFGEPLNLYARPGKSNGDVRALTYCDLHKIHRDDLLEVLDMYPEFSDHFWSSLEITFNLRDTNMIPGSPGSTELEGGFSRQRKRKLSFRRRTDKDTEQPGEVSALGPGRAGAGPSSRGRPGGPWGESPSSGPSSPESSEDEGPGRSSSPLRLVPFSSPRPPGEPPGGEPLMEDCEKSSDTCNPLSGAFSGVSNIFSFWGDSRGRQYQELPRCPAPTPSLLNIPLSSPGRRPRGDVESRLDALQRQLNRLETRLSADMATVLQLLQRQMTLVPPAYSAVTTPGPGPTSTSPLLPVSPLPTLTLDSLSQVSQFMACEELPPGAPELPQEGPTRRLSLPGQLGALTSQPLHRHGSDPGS

Compound | hERG current change (%, negative = inhibition) at 10uM [%]
CN(C)c1ccc(-c2sc(Nc3ccccc3)n[n+]2-c2ccc(F)cc2)cc1.[Cl-] | -73.1
CCOc1ccc(CNC(=O)CCS(=O)(=O)Cc2cccc(Cl)c2)cc1OC | -12.1
COc1ccc(CCn2c(=S)[nH]c3ccc(N4CCOCC4)cc3c2=O)cc1OC | 10.2
CC(C)c1ccc(/C=N/NC(=O)C(=O)NCCCN2CCOCC2)cc1 | -20.6
CCOc1ccc(-c2nc(C)sc2CC(=O)O)cc1 | 11
COc1ccc(C(=O)Nc2ccc(-n3nncc3C(C)(C)C)cc2)cc1 | -26.4
CCN(CC)CCn1c2c(c(SCC(=O)Nc3nccs3)nc1=O)CCCC2 | -59.5
O=C(NCc1ccc(Cl)cc1)C1CCCN(c2cnccn2)C1 (stereo not drawn) | -66.5
O=C(CCC1N=C2c3ccccc3N=C(SCc3ccc(F)cc3)N2C1=O)NCc1ccco1 (stereo not drawn) | -70.9
NNc1n[nH]c(=S)n1N | 15.2
O=C(CSc1nnc(-c2ccco2)n1Cc1ccco1)Nc1ccccc1 | -70.7
O=C(CNC(=O)c1ccccc1)NCC(O)c1ccc([N+](=O)[O-])cc1 (stereo not drawn) | 10.7
CCOC(=O)C1CCN(S(=O)(=O)c2ccc(CN3C(=O)c4cccnc4C3=O)cc2)CC1 | -9.61
COc1cc(Cl)ccc1OCc1cc(C(=O)NC(C)Cc2cccnc2)no1 (stereo not drawn) | -30.7
O=C(COc1ccc2ccccc2c1)NCCNC(=O)COc1ccc2ccccc2c1 | 17.2
COc1ccc(/C=N\NC(=O)c2cc(O)c(O)c(O)c2)cc1COc1ccc(C(=O)OCC(C)C)cc1 | 21
COc1ccc(CCNc2cc(C)[nH]c(=O)c2)cc1OC | 29.6
COc1ccc(-c2nn(-c3ccccc3)cc2/C=N/N=C(N)N)cc1OC | -27.8
COc1ccc(C(=O)NC(=S)NCc2cccnc2)cc1OC | -57.3
S=C(NC1CC1)N1CCN(c2ccc(Cl)cc2)CC1 | 1.76
Cc1ccccc1Nc1cc(C(=O)NCC2CCCO2)c2ccccc2n1 (stereo not drawn) | -15.6
O=C(O)C(Cc1ccccc1)N1C(=O)c2c(Cl)c(Cl)c(Cl)c(Cl)c2C1=O (stereo not drawn) | 3
CC(=O)Oc1ccc(C2OC(=O)c3ccccc3N2C(C)=O)cc1 (stereo not drawn) | 1.12

Compound | hERG current change (%, negative = inhibition) at 10uM [%]
COc1ccc(C2=Nc3cccc4cccc(c34)N2)cc1 | 9.66
Cc1ccc(-c2cc(C(=O)Nc3cc(C)on3)c3ccccc3n2)cc1 | 4.13
O=C(Cc1ccc(Br)cc1)N1CCN(Cc2ccccc2)CC1 | -30.9
O=C(CCS(=O)(=O)c1ccccc1)Nc1ccc(Cl)cn1 | -3.42
Cc1ccc2cc(C(=O)O)c(C)nc2c1 | 11.6
Cc1cccc2c(=O)cc(C(F)(F)F)[nH]c12 | 13.8
CCOc1ccc(S(=O)(=O)N2CCN(C(=O)c3ccc(-n4cncn4)c([N+](=O)[O-])c3)CC2)cc1 | -71.5
CCc1ccccc1NC(=O)C1CCCN1S(=O)(=O)c1ccc2c(c1)n(C)c(=O)c(=O)n2C (stereo not drawn) | -3.91
c1ccc(C2=Nn3c(nnc3-c3cccnc3)SC2)cc1 | -25.4
CCOC(=O)c1cc(-c2ccc3c(c2)OCCO3)n[nH]1 | 20.3
Br.CCOc1ccc(C2=CS/C(=C(\C#N)c3nnc4n3CCCCC4)N2CC)cc1 | -47.3
COC(=O)N1N=C(c2ccc(Br)cc2)CC1(O)C(F)(F)F (stereo not drawn) | -1.71
Cc1ccc2nc(Nc3ccc(C)c(C)c3)c3nncn3c2c1 | 14.5
Cc1cc(S(=O)(=O)Nc2ccc3c(c2)COC3=O)ccc1F | 7.2
O=C(NCc1ccc2c(c1)OCO2)C1Cc2ccccc2CN1C(=O)c1ccco1 (stereo not drawn) | -59
O=c1cc(/N=C/c2coc3c(ccc4ccccc43)c2=O)[nH]c(=S)[nH]1 | 11
CCN1CCN(C(=O)CCN2C(=O)c3ccccc3C2=O)CC1 | -1.77
CC(NC(=O)CSC1=NCCS1)c1ccccc1 (stereo not drawn) | 14.3
O=C(NCC1CCN(Cc2ccccc2F)CC1)Nc1ccccc1F | -22.5
CC(C)NC(=O)COC(=O)c1ccc(Cl)c(S(N)(=O)=O)c1 | 18.6
Cc1nc2ccc(NC(=O)[C@@H](NC(=O)c3c(F)cccc3F)C(C)C)cc2s1 | 1.84
COc1c(C)cccc1C(=O)Nc1ccc(CN2CCCCC2)cc1 | -30.7
